Among the data in PubChem BioAssay (Tox21) are outcome and caspase activation values, retold here.

Structures are written as SMILES. Results filed as inconclusive are left out. Activity calls are given as the source filed them. Calls follow the shape of the dose curve; as a rule, active = well fitted activation curve with a large enough effect in the repeat runs; inconclusive = weak or mixed curves; inactive = flat fitted curve, though single readings scatter.
% is scaled to controls: 0 for no effect and ±100 for the full control effect.

The assay can be described thus: Caspase-3/7 induction in HepG2 cells by small molecules, qHTS assay (AID 1346978). Also: nearly all actives have a fitted effect of over 15% in size. To be noted: HepG2 caspase-3/7 activation, Caspase-Glo luminescence, 17 h; series mostly up to 92.4 µM. The source says: National Center for Advancing Translational Sciences [NCATS] NIH Chemical Genomics Center [NCGC] U.S. Environmental Protection Agency [EPA] National Institutes of Environmental Health Sciences [NIEHS] National Toxicology Program [NTP] Assay overview: Apoptosis is a process of programmed cell death and plays a central role in the development of multicellular organisms. It is a highly regulated process and induces cell death by activating caspases, which are the members of cysteine aspartic acid-specific protease (caspase) family. Caspases involved in apoptosis are classified by their mechanism of action as initiator caspases (caspase-2, -8, -9 and -10) and executioner caspases (caspase-3, -6, and -7). Inhibition of apoptosis results in number of cancers, autoimmune diseases, inflammatory diseases and viral infection. To identify small molecule compounds that induce apoptosis, a homogeneous, luminescent Caspase-Glo 3/7 assay was used. Wild type HepG2 cells were used to screen Tox21 libraries for identifying caspase-3/7 activity inducers.
Assay Protocol Summary: HepG2 cells were dispensed at 2,000 per well in 5uL of culture medium into white solid bottom 1536-well plates (Corning Life Sciences, Corning, NY) using a Multidrop Combi (Thermo Scientific, Waltham, MA) dispenser. The assay plates were incubated at 37 C and 5% CO2 for 5hr, and then 23nL of compounds dissolved in DMSO and positive control were transferred using a Pintool station (Wako, San Diego, CA). The assay plates were incubated at 37C and 5% CO2 for 17hr. For caspase-3/7 activity read, 4uL of Caspase-Glo 3/7 reagent (Promega Corporation, Madison, WI) was added to each well of the assay plates using Flying Reagent Dispenser (FRD, Aurora Discovery, San Diego, CA) and incubated the assay plates at room temperature for 30min. The luminescence signal was quantified using a ViewLux plate reader (Perkin Elmer, Shelton, CT).
(Quantitative high-throughput screening tests each substance at several concentrations.)
For `Cc1ccc(C(N)=O)cc1N`, the compound was classed as inactive.

As for `Cc1cccc(OCCOc2cccc(C)c2)c1`, the result was inactive.

Turning to `CCCCCc1ccc(N)cc1`, the outcome was inactive.

With `CCCCCCCCCC=O`, the call was inactive.

Consider `O=C(Cl)c1ccc([N+](=O)[O-])cc1`, for which the call was inactive.

As for `C=CCCCCCC`, the compound was classed as inactive.

Regarding `CC(=O)O[C@H]1C[C@@H]2CC[C@@H]3[C@H](CC[C@@]4(C)[C@H]3C[C@H]([N+]3(C)CCCCC3)[C@@H]4OC(C)=O)[C@@]2(C)C[C@@H]1N1CCCCC1`, the compound was called inactive.

`CCCCCCCCN(C)C`: the compound was called inactive.

`N=C(N=C(N)N)N1CCOCC1`: the result was inactive.

As to `C=C(C)C(=O)OCCN(C)C`, the result was inactive.

Turning to `O=C(Cl)c1c(Cl)cccc1Cl`, the outcome was inactive.

For `NC[C@H]1O[C@H](O[C@H]2[C@H](O)[C@@H](O[C@H]3O[C@H](CO)[C@@H](O)[C@H](N)[C@H]3O)[C@H](N)C[C@@H]2N)[C@H](O)[C@@H](O)[C@@H]1O`, the caspase activation was 0.334% [at 8.39 µM] (inactive).

Turning to `O=C(O)C1CCC(C(=O)O)CC1` (stereo not given), the result was inactive.

For `NC(N)=NN=C(/C=C/c1ccc([N+](=O)[O-])o1)/C=C/c1ccc([N+](=O)[O-])o1`, the outcome was inactive.

As to `O=C(O)[C@@H]1[C@H]2C[C@H]3c4[nH]c5ccccc5c4CCN3C[C@@H]2CC[C@@H]1O`, the result was inactive.

On to `CC(C)(C)C1CCCCC1O` (stereo not given), for which the call was inactive.

Turning to `O=S1(=O)c2cccc3cccc(c23)N1CCCN1CCN(c2ccc(F)cc2)CC1`, the result was inactive.

Turning to `CC(C)(C)c1cc(CO)cc(C(C)(C)C)c1O`, the compound was called inactive.

Consider `CC(=O)NCCCS(=O)(=O)O`, for which the result was inactive.

For `Nc1cnn([C@@H]2O[C@H](CO)[C@@H](O)[C@H]2O)c(=O)n1`, the compound was called inactive.

Consider `Oc1ccc2c(c1)OCO2`, for which the compound was called inactive.

With `CC(C)CCCC(C)CCO` (stereo not given), the outcome was inactive.

For `C=CC(=O)OCCOC(=O)CCC(=O)O`, the call was inactive.

For `C1CCC2OC2C1` (stereo not given), the compound was classed as inactive.

As for `CC(C)(C)C(=O)OCOP(=O)(COCCn1cnc2c(N)ncnc21)OCOC(=O)C(C)(C)C`, the result was inactive.

As for `CCOc1ccc2[nH]cc(C(=O)NCc3ccccc3)c(=O)c2n1`, the compound was classed as inactive.

For the compound `CN(C(=O)CCCOc1ccc2[nH]c(=O)ccc2c1)C1CCCCC1`, the compound was called inactive.

For the compound `C=CC(=O)OCC(C)OCC(C)OCC(C)OC(=O)C=C` (stereo not given), the result was inactive.

Turning to `CCCCCCCCCCCCCCCBr`, the call was inactive.

On to `CC(C)CC=O`, for which the result was inactive.

Turning to `O=C(NN1CCCC1)NS(=O)(=O)c1ccc(Cl)cc1`, the compound was classed as inactive.

Take `CC1=CCC(C(C)C)C=C1` (stereo not given): the compound was called inactive.

In the case of `CCCOc1ccc2nc(NC(=O)OC)[nH]c2c1`, the call was inactive.

Take `CC(=O)OCCc1ccccc1`: the outcome was inactive.

On to `C#CCOC(=O)[C@@H](C)Oc1ccc(Oc2ncc(Cl)cc2F)cc1`, for which the compound was called inactive.

With `CC(C)(C)c1cc(CCC(=O)OCC(COC(=O)CCc2cc(C(C)(C)C)c(O)c(C(C)(C)C)c2)(COC(=O)CCc2cc(C(C)(C)C)c(O)c(C(C)(C)C)c2)COC(=O)CCc2cc(C(C)(C)C)c(O)c(C(C)(C)C)c2)cc(C(C)(C)C)c1O`, the outcome was inactive.

For the compound `O=C(O)/C=C/c1cnc[nH]1`, the outcome was inactive.

In the case of `C=CC[N+]1([C@H]2C[C@H]3[C@@H]4CC[C@H]5C[C@H](OC(C)=O)[C@@H](N6CCCCC6)C[C@]5(C)[C@H]4CC[C@]3(C)[C@H]2OC(=O)CC)CCCCC1`, the compound was called inactive.

As to `CCCc1ccccc1`, the call was inactive.

With `CC(=O)N(O)CCCCCNC(=O)CCC(=O)N(O)CCCCCNC(=O)CCC(=O)N(O)CCCCCN`, the call was inactive.
